We go through 31 compounds from the supplement of paper PMC8866396.

One assay relates to IL-6-GFP PC-9GR. The experiment in a line: cell viability (CCK-8 OD) relative to DMSO control (fraction of control); higher = more viable cells. The conditions noted are these: compound concentration: 10 uM; treatment time: 48 h. The essentials: (§1)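 PC-9 and PC-9GR lung cancer cells expressing lentiviral IL-6-GFP were plated at 3000 cells/well in 96-well plates and treated for 48 h with each library compound at a final 10 μM. Viability was determined by CCK-8 absorbance as a ratio of each well's optical density to the vehicle control well.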

A further assay concerns IL-6-GFP PC-9. The description is as above. As to conditions: compound concentration: 10 uM; treatment time: 48 h. The essentials:
as §1

± gives the standard deviation of the averaged measurements.

For `Cl.c1ccc2c(c1)CCCC2C1=NCCN1` (configuration not stated) [Tetrahydrozoline HCl], the cell viability turned out to be 0.987 ± 0.049 in the assay with IL-6-GFP PC-9GR and 1.13 ± 0.15 with IL-6-GFP PC-9.

For `CN(C)N=Nc1[nH]cnc1C(N)=O` [Dacarbazine], the cell viability amounted to 0.95 ± 0.14 in the assay with IL-6-GFP PC-9GR and 0.8338 ± 0.005 in the assay with IL-6-GFP PC-9.

On to `COc1cccc2c1C(=O)c1c(O)c3c(c(O)c1C2=O)CC(O)(C(C)=O)CC3OC1CC(N)C(O)C(C)O1.Cl` (configuration not stated) [Daunorubicin HCl], for which the cell viability was determined as 0.0902 ± 0.071 with IL-6-GFP PC-9GR and 0.0966 ± 0.039 with IL-6-GFP PC-9.

As for `O=C(O)CCC(=O)c1ccc(-c2ccccc2)cc1` [Fenbufen], the cell viability with IL-6-GFP PC-9GR turned out to be 1 ± 0.06; with IL-6-GFP PC-9, 1.08 ± 0.12.

Consider `CC1CNc2c(cccc2S(=O)(=O)NC(CCCNC(=N)N)C(=O)N2CCC(C)CC2C(=O)O)C1.O` (configuration not stated) [Argatroban Monohydrate], for which the cell viability stood at 1.49 ± 0.35 in the assay on IL-6-GFP PC-9GR and 1.12 ± 0.23 in the assay on IL-6-GFP PC-9.

As for `CC(C(=O)O)c1ccc2c(c1)CC(=O)c1ccccc1S2` (configuration not stated) [Zaltoprofen], the cell viability was found to be 0.953 ± 0.054 in the assay with IL-6-GFP PC-9GR and 0.542 ± 0.067 in the assay with IL-6-GFP PC-9.

Take `COc1cc2nccc(Oc3ccc(NC(=O)NC4CC4)c(Cl)c3)c2cc1C(N)=O.CS(=O)(=O)O` [lenvatinib Mesylate]: the cell viability in the assay on IL-6-GFP PC-9GR was 1.15 ± 0.17; in the assay on IL-6-GFP PC-9 it was 0.265 ± 0.16.

With `CONC(=O)Nc1ccc(-c2sc3c(c2CN(C)C)c(=O)n(-c2ccc(OC)nn2)c(=O)n3Cc2c(F)cccc2F)cc1` [Relugolix], the cell viability in the assay on IL-6-GFP PC-9GR amounted to 1.41 ± 0.42; in the assay with IL-6-GFP PC-9, 1.01 ± 0.17.

With `Cc1cn(-c2cc(NC(=O)c3ccc(C)c(Nc4nccc(-c5cccnc5)n4)c3)cc(C(F)(F)F)c2)cn1` [Nilotinib (AMN-107)], the figures for the cell viability in the assay with IL-6-GFP PC-9GR and in the assay on IL-6-GFP PC-9 were 1.22 ± 0.089 and 1.135 ± 0.0089, respectively.

`CC(C(=O)O)c1ccc2c(c1)[nH]c1ccc(Cl)cc12` (configuration not stated) [Carprofen]: the cell viability in the assay on IL-6-GFP PC-9GR is 1.16 ± 0.41; with IL-6-GFP PC-9, 0.265 ± 0.35.

`O=C(O)c1cc(N=Nc2ccc(S(=O)(=O)Nc3ccccn3)cc2)ccc1O` [Sulfasalazine]: the results for the cell viability in the assay on IL-6-GFP PC-9GR and in the assay on IL-6-GFP PC-9 were 1.41 ± 0.088 and 1.22 ± 0.16, respectively.

As for `Cc1nnc(C(=O)NC(C)(C)c2nc(C(=O)NCc3ccc(F)cc3)c([O-])c(=O)n2C)o1.[K+]` [Raltegravir potassium], the cell viability turned out to be 1.37 ± 0.48 in the assay with IL-6-GFP PC-9GR and 1.12 ± 0.16 with IL-6-GFP PC-9.

`CC/C(=C(/CC)c1ccc(O)cc1)c1ccc(O)cc1` [Diethylstilbestrol]: the cell viability was determined as 1.13 ± 0.038 in the assay with IL-6-GFP PC-9GR and 1.18 ± 0.19 in the assay on IL-6-GFP PC-9.

In the case of `C=CC(=O)Nc1cc(Nc2nccc(-c3cn(C)c4ccccc34)n2)c(OC)cc1N(C)CCN(C)C.CS(=O)(=O)O` [Osimertinib mesylate], the cell viability in the assay on IL-6-GFP PC-9GR was determined as 0.206 ± 0.046; in the assay with IL-6-GFP PC-9, 0.298 ± 0.12.

Consider `COc1cc(Nc2c(C#N)cnc3cc(OCCCN4CCN(C)CC4)c(OC)cc23)c(Cl)cc1Cl` [Bosutinib (SKI-606)], for which the cell viability in the assay on IL-6-GFP PC-9GR is 0.448 ± 0.011; in the assay on IL-6-GFP PC-9, 0.429 ± 0.064.

As for `CNC(=O)c1cc(Oc2ccc(NC(=O)Nc3ccc(Cl)c(C(F)(F)F)c3)cc2)ccn1.Cc1ccc(S(=O)(=O)O)cc1` [Sorafenib Tosylate], the figures for the cell viability in the assay with IL-6-GFP PC-9GR and in the assay on IL-6-GFP PC-9 were 0.85 ± 0.18 and 0.524 ± 0.017, respectively.

As to `CC(C)C(=O)Nc1ccc([N+](=O)[O-])c(C(F)(F)F)c1` [Flutamide], the cell viability in the assay on IL-6-GFP PC-9GR worked out at 1.18 ± 0.054; in the assay with IL-6-GFP PC-9, 1.2 ± 0.53.

For `C=C1CCC2C(C)(COC(=O)CCC(=O)O)C(OC(=O)CCC(=O)O)CCC2(C)C1/C=C/C1=CCOC1=O` (configuration not stated) [Dehydroandrographolide Succinate], the figures for the cell viability in the assay on IL-6-GFP PC-9GR and in the assay on IL-6-GFP PC-9 were 0.966 ± 0.062 and 1.16 ± 0.016, respectively.

`CC(C)Cn1cnc2c(N)nc3ccccc3c21` [Imiquimod]: the cell viability in the assay on IL-6-GFP PC-9GR came to 0.774 ± 0.57; with IL-6-GFP PC-9 it was 1 ± 0.24.

In the case of `CC12CCC(CC1=O)C2(C)C` (configuration not stated) [Camphor], the results for the cell viability with IL-6-GFP PC-9GR and in the assay with IL-6-GFP PC-9 were 1.24 ± 0.3 and 0.786 ± 0.061, respectively.

For `COc1cc(-c2coc3cc4c(c(OC)c3c2=O)OCO4)cc(OC)c1OC` [Irisflorentin], the cell viability in the assay on IL-6-GFP PC-9GR was found to be 0.826 ± 0.2; in the assay on IL-6-GFP PC-9 it was 1.04 ± 0.12.

As for `O=C(c1cc(Cc2n[nH]c(=O)c3ccccc23)ccc1F)N1CCN(C(=O)C2CC2)CC1`, the results for the cell viability in the assay with IL-6-GFP PC-9GR and in the assay on IL-6-GFP PC-9 were 1.09 ± 0.081 and 1.16 ± 0.37, respectively.

`CCCCC(=O)OC1(C(=O)CO)C(C)CC2C3CCC4=CC(=O)C=CC4(C)C3(F)C(O)CC21C` (configuration not stated) [Betamethasone Valerate]: the cell viability in the assay on IL-6-GFP PC-9GR came out at 1.11 ± 0.14; with IL-6-GFP PC-9, 0.804 ± 0.026.

For `COc1cccc2c1C(=O)c1c(O)c3c(c(O)c1C2=O)CC(O)(C(=O)CO)CC3OC1CC(N)C(OC2CCCCO2)C(C)O1` (configuration not stated) [Pirarubicin], the cell viability stood at 0.33 ± 0.12 in the assay on IL-6-GFP PC-9GR and 0.208 ± 0.13 in the assay on IL-6-GFP PC-9.

In the case of `COc1c(-c2ccc3cc(NS(C)(=O)=O)ccc3c2)cc(-n2ccc(=O)[nH]c2=O)cc1C(C)(C)C` [Dasabuvir(ABT-333)], the cell viability with IL-6-GFP PC-9GR came to 0.7838 ± 0.0059; with IL-6-GFP PC-9, 0.9253 ± 0.0086.

`COc1cc2nccc(Oc3ccc(NC(=O)Nc4cc(C)on4)c(Cl)c3)c2cc1OC` [Tivozanib (AV-951)]: the cell viability in the assay with IL-6-GFP PC-9GR turned out to be 0.792 ± 0.15; in the assay with IL-6-GFP PC-9, 0.353 ± 0.036.

Regarding `CCOC(=O)c1ccc(OC(=O)CCCCCNC(=N)N)cc1.CS(=O)(=O)O` [Gabexate Mesylate], the cell viability in the assay with IL-6-GFP PC-9GR was 1.14 ± 0.069; with IL-6-GFP PC-9, 0.801 ± 0.071.

Turning to `CN1CCC(NC(=O)Nc2ccc(C#N)cc2)CC1c1nc2ccccc2[nH]1` (configuration not stated), the cell viability in the assay with IL-6-GFP PC-9GR came out at 0.848 ± 0.016; in the assay with IL-6-GFP PC-9, 1.21 ± 0.033.

Turning to `CC(=O)OCC1OC(n2ccc(=O)[nH]c2=O)C(OC(C)=O)C1OC(C)=O` (configuration not stated) [uridine triacetate], the cell viability was determined as 1.59 ± 0.3 with IL-6-GFP PC-9GR and 1.175 ± 0.0034 in the assay on IL-6-GFP PC-9.

For the compound `Cc1cnc(Nc2ccc(OCCN3CCCC3)cc2)nc1Nc1cccc(S(=O)(=O)NC(C)(C)C)c1`, the cell viability worked out at 0.186 ± 0.081 with IL-6-GFP PC-9GR and 0.3 ± 0.12 in the assay with IL-6-GFP PC-9.

Take `O=C([O-])Cc1ccccc1Nc1c(Cl)cccc1Cl.[Na+]` [Diclofenac Sodium]: the cell viability in the assay on IL-6-GFP PC-9GR turned out to be 1.3 ± 0.039; in the assay on IL-6-GFP PC-9, 1.09 ± 0.084.
